The source of these data is PubChem BioAssay (EPA / NIEHS).

Activity calls are given as the source filed them. How the source made its calls: active means hit-call score of the fitted dose curve at least 0.9, where 1 is the maximum; inactive means score below 0.9.

Read-out in one experiment: Forkhead box O1 (FOXO1), FOXO1 (gene 2308)
In words: LTEA_HepaRG_FOXO1: Life Technologies and Expression Analysis (LTEA) Assay for Forkhead box O1 (FOXO1) using HepaRG (AID 2283456). The settings on record: mRNA level, 48 h; actives raise or lower the signal. The method in brief:
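Differentiated HepaRG cells, in serum-free induction medium with 0.5% DMSO, exposed 48 h in duplicate to 8-point half-log series from 100 uM. FOXO1 mRNA measured by TaqMan qRT-PCR, normalized to ACTB, GAPDH, POLR2A; bidirectional fit versus DMSO.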
On to `CNC(=O)ON=C(C)SC`, for which the compound was classed as inactive.

In the case of `Nc1c(Cl)cc([N+](=O)[O-])cc1Cl`, the call was inactive.

Take `CC(COc1ccc(Oc2ccccc2)cc1)Oc1ccccn1` (stereo not drawn): the compound was called inactive.

Turning to `C#CC(C)(C)NC(=O)c1cc(Cl)cc(Cl)c1`, the call was inactive.

For `CCCSP(=O)(OCC)Oc1ccc(Br)cc1Cl` (stereo not drawn), the call was inactive.

As for `FC(F)C(F)(F)OCC(Cn1cncn1)c1ccc(Cl)cc1Cl` (stereo not drawn), the AC50 was 75.3 µM (active).

In the case of `C[Si](Cn1cncn1)(c1ccc(F)cc1)c1ccc(F)cc1`, the AC50 is 74.6 µM (active).

Consider `CCOP(=S)(OCC)Oc1cc(C)nc(C(C)C)n1`, for which the call was inactive.

As to `CCCCN(CC)c1c([N+](=O)[O-])cc(C(F)(F)F)cc1[N+](=O)[O-]`, the compound was called inactive.

Consider `C#CCC1=C(C)C(OC(=O)C2C(C=C(C)C)C2(C)C)CC1=O` (stereo not drawn), for which the result was inactive.

Take `CCOP(=S)(OCC)Oc1ccc([N+](=O)[O-])cc1`: the result was inactive.

For the compound `CCCSP(=O)(OCC)SCCC`, the compound was called inactive.

For the compound `Cc1ccn2nc(S(=O)(=O)Nc3c(F)cccc3F)nc2n1`, the compound was called inactive.

Read-out in another experiment: not listed separately
In words: CEETOX_H295R_TESTO: CeeTox H295R High-throughput Steroidogenesis Assay for Testosterone (TESTO) (AID 2283457).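 On AC50: cells exposed to chemicals for 48 h before medium collection.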 Particulars: actives raise or lower the signal. The method in brief: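 H295R, passage ≤10, 48 h dosing; media extracted with MTBE → HPLC-MS/MS for testosterone; 7-pt standard curve sets LLOQ/ULOQ; bidirectional fit vs DMSO; MTT viability same wells.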
On to `CCOC(=O)COc1cc(-c2nn(C)c(OC(F)F)c2Cl)c(F)cc1Cl`, for which the compound was called inactive.

`CNC(=O)ON=C(SC)C(=O)N(C)C`: the result was inactive.

Regarding `COc1ccc(C(=CC(=O)N2CCOCC2)c2ccc(Cl)cc2)cc1OC`, the AC50 was 32.8 µM (active).

In the case of `CCOP(=O)(NC(C)C)Oc1ccc(SC)c(C)c1` (stereo not drawn), the AC50 is 26.2 µM (active).

For `CC(COc1ccc(Oc2ccccc2)cc1)Oc1ccccn1` (stereo not drawn), the call was inactive.

On to `CCCSP(=O)(OCC)SCCC`, for which the call was inactive.

Read-out in a further experiment: growth arrest and DNA damage 45 (GADD45A), GADD45A (gene 1647)
Put plainly: LTEA_HepaRG_GADD45A: Life Technologies and Expression Analysis (LTEA) Assay for growth arrest and DNA damage 45 (GADD45A) using HepaRG (AID 2283458). The settings on record: mRNA level, 48 h; actives raise or lower the signal. The method in brief:
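Cells plated and cultured 48 h, switched to serum-free induction medium, then dosed for 48 h (100 uM top, half-log dilutions, 0.5% DMSO). RNA was isolated and transcript measured by Fluidigm qRT-PCR.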
As for `COc1cccc(C(=O)NN(C(=O)c2cc(C)cc(C)c2)C(C)(C)C)c1C`, the result was inactive.

As to `Cc1cc(C2CC2)nc(Nc2ccccc2)n1`, the compound was classed as inactive.

As to `CNC(=O)Oc1cccc2c1OC(C)(C)O2`, the compound was classed as inactive.

For `CC(C1CC1)C(O)(Cn1cncn1)c1ccc(Cl)cc1` (stereo not drawn), the compound was classed as inactive.

In the case of `CSc1nnc(C(C)(C)C)c(=O)n1N`, the outcome was inactive.

`CCCOCC(=Nc1ccc(Cl)cc1C(F)(F)F)n1ccnc1`: the compound was called inactive.

Turning to `COP(=O)(NC(C)=O)SC` (stereo not drawn), the call was inactive.

In the case of `CCOC(=O)COc1cc(-c2nn(C)c(OC(F)F)c2Cl)c(F)cc1Cl`, the call was inactive.

Consider `CN(C)C(=O)Nc1cccc(C(F)(F)F)c1`, for which the AC50 was 79.2 µM (active).

Take `Nc1nc(N)nc(NC2CC2)n1`: the call was inactive.

Consider `CN(C)NC(=O)CCC(=O)O`, for which the compound was classed as inactive.

`CNC(=O)ON=C(SC)C(=O)N(C)C`: the compound was called inactive.

On to `CCc1cccc(C)c1N(C(=O)CCl)C(C)COC` (stereo not drawn), for which the result was inactive.

As to `CCOP(=S)(OCC)Oc1ccc2c(C)c(Cl)c(=O)oc2c1`, the result was inactive.

Consider `CNc1cnn(-c2cccc(C(F)(F)F)c2)c(=O)c1Cl`, for which the result was inactive.

With `CC(C)[C@H](C(=O)O[C@H](C#N)c1cccc(Oc2ccccc2)c1)c1ccc(Cl)cc1`, the result was inactive.

As for `COc1ccc(C(=CC(=O)N2CCOCC2)c2ccc(Cl)cc2)cc1OC`, the compound was called inactive.

`CCOP(=O)(NC(C)C)Oc1ccc(SC)c(C)c1` (stereo not drawn): the compound was classed as inactive.

On to `CSc1nc(NC(C)C)nc(NC(C)C)n1`, for which the result was inactive.

As for `CC1(C(=O)Nc2ccc(O)c(Cl)c2Cl)CCCCC1`, the result was inactive.

For `CCNc1nc(Cl)nc(NC(C)(C)C#N)n1`, the call was inactive.

With `CNC(=O)ON=C(C)SC`, the compound was called inactive.

In the case of `Nc1c(Cl)cc([N+](=O)[O-])cc1Cl`, the AC50 is 78.9 µM (active).

For the compound `CC(COc1ccc(Oc2ccccc2)cc1)Oc1ccccn1` (stereo not drawn), the result was inactive.

On to `C#CC(C)(C)NC(=O)c1cc(Cl)cc(Cl)c1`, for which the call was inactive.

`CCCSP(=O)(OCC)Oc1ccc(Br)cc1Cl` (stereo not drawn): the compound was called inactive.

Regarding `FC(F)C(F)(F)OCC(Cn1cncn1)c1ccc(Cl)cc1Cl` (stereo not drawn), the AC50 was 74.2 µM (active).

With `C[Si](Cn1cncn1)(c1ccc(F)cc1)c1ccc(F)cc1`, the outcome was inactive.

For the compound `CCOP(=S)(OCC)Oc1cc(C)nc(C(C)C)n1`, the outcome was inactive.

As to `CCCCN(CC)c1c([N+](=O)[O-])cc(C(F)(F)F)cc1[N+](=O)[O-]`, the compound was called inactive.

Regarding `C#CCC1=C(C)C(OC(=O)C2C(C=C(C)C)C2(C)C)CC1=O` (stereo not drawn), the outcome was inactive.

`CCOP(=S)(OCC)Oc1ccc([N+](=O)[O-])cc1`: the compound was called inactive.

Consider `CCCSP(=O)(OCC)SCCC`, for which the result was inactive.

Take `Cc1ccn2nc(S(=O)(=O)Nc3c(F)cccc3F)nc2n1`: the outcome was inactive.

In general, AC50 refers to the midpoint of the concentration-response curve, whichever way the signal moves.
